The results in this text go back to PubChem BioAssay (NCI).

Compounds without any hit were thinned out: in the full panel of roughly 83,000, 20% have a hit.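 Interpretation: 100, growth as untreated; towards 0, rising growth inhibition; 0, no net growth; 0 to -100, cell death. Compounds scoring below 10 were considered active.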 A number with no mark means an inactive call. Active and inactive are the calls of the source.

Some test systems named below: DU-145 prostate; K-562 leukemia; MALME-3M melanoma; MDA-MB-231 breast; RXF 393 renal; SF-268 CNS; SF-295 CNS; SF-539 CNS; UACC-257 melanoma; M14 melanoma; HCT-15 colon; HT29 colon; SNB-75 CNS; SNB-19 CNS; U251 CNS; PC-3 prostate; SK-MEL-5 melanoma; UACC-62 melanoma; LOX IMVI melanoma; SK-MEL-28 melanoma.
Assay in all cases: NCI-60 one-dose screen, 48 h (100 = growth as untreated, 0 = no growth, -100 = all killed)
Holding throughout (settings): 10 µM unless noted

For the molecule `CC(=C(c1ccc(OCCN2CCCC2)cc1)c1ccc(OCCN2CCCC2)cc1)c1ccc(Cl)cc1`, the growth is 25.8% in the assay on DU-145 prostate; -43.6% (active) with K-562 leukemia; -85.9% (active) in the assay on MALME-3M melanoma; -68.1% (active) in the assay on MDA-MB-231 breast; -74.7% (active) with RXF 393 renal; -23.1% (active) in the assay on SF-268 CNS. In addition, the growth in the assay on SF-295 CNS is -63.7% (active); in the assay with SF-539 CNS, -87.1% (active); with UACC-257 melanoma, -73.6% (active); in the assay on M14 melanoma it was -84.5% (active); in the assay with HCT-15 colon it was -73% (active); with HT29 colon, -59.2% (active). Also, the growth was 45.8% in the assay with SNB-75 CNS; -48.8% (active) with SNB-19 CNS; -75.1% (active) with U251 CNS; -26.9% (active) with PC-3 prostate; -94.9% (active) with SK-MEL-5 melanoma; -64.7% (active) with UACC-62 melanoma. In addition, the growth in the assay with LOX IMVI melanoma was -86.5% (active); in the assay with SK-MEL-28 melanoma it was -82.5% (active).
For the molecule `CN1CCN(Cc2ccc(NC(=O)c3cncc(C#Cc4cnc5ccc(OCCCS(C)(=O)=O)nn45)c3)cc2C(F)(F)F)CC1`, the growth in the assay with DU-145 prostate was 1.01% (active); in the assay on K-562 leukemia, 5.44% (active); in the assay on MALME-3M melanoma it was -80.5% (active); in the assay on MDA-MB-231 breast, -20.7% (active); with RXF 393 renal it was -79.6% (active); with SF-268 CNS, -45.8% (active). For the same molecule, the growth with SF-295 CNS was 0.237% (active); with SF-539 CNS it was -68.4% (active); in the assay with UACC-257 melanoma, -27.6% (active); with M14 melanoma it was -78.9% (active); in the assay with HCT-15 colon, 3.14% (active); in the assay on HT29 colon, -10.8% (active). Moreover, the growth with SNB-75 CNS is -91.7% (active); with SNB-19 CNS it was 1.67% (active); with U251 CNS, -4.26% (active); in the assay with PC-3 prostate, 1.61% (active); with SK-MEL-5 melanoma, -57% (active); in the assay with UACC-62 melanoma it was -57.3% (active). Also, the results for the growth with LOX IMVI melanoma and with SK-MEL-28 melanoma were -82.6% (active) and -21.8% (active), respectively.
Regarding `CCOC(=O)c1c(NCC(=O)Nc2cccc([N+](=O)[O-])c2)sc(C(C)=O)c1C`, the growth in the assay with DU-145 prostate was -13.9% (active); in the assay on K-562 leukemia, 8.15% (active); in the assay with MALME-3M melanoma, -21.8% (active); with MDA-MB-231 breast, 10.3%; in the assay with RXF 393 renal it was -86.5% (active); in the assay with SF-268 CNS, -17.6% (active). The growth in the assay on SF-295 CNS is -11.7% (active); in the assay on SF-539 CNS it was -28.8% (active); in the assay with UACC-257 melanoma, -11.9% (active); in the assay with M14 melanoma, -81.7% (active); in the assay on HCT-15 colon it was -6.35% (active); with HT29 colon it was -35.3% (active). For the same molecule, the growth is -0.605% (active) in the assay on SNB-75 CNS; 9.51% (active) with SNB-19 CNS; -13.2% (active) in the assay on U251 CNS; -14.5% (active) with PC-3 prostate; -82.9% (active) in the assay on SK-MEL-5 melanoma; -19.6% (active) in the assay on UACC-62 melanoma. Moreover, the results for the growth in the assay on LOX IMVI melanoma and with SK-MEL-28 melanoma were -38.1% (active) and 2.62% (active), respectively.
In the case of `Cc1nc(/N=C(N)/N=C(\N)c2cccc(Br)c2)sc1C`, the growth was 57.9% in the assay on DU-145 prostate; 15.9% in the assay on K-562 leukemia; 62% with MALME-3M melanoma; 76.5% in the assay on MDA-MB-231 breast; 56.9% with RXF 393 renal; 80% in the assay on SF-268 CNS. Further, the growth is 8.89% (active) in the assay with SF-295 CNS; 37.8% in the assay on SF-539 CNS; 88.3% in the assay on UACC-257 melanoma; 47.1% with M14 melanoma; 25.1% in the assay on HCT-15 colon; 17.8% in the assay on HT29 colon. Moreover, the growth is 62.9% in the assay with SNB-75 CNS; 42.9% in the assay with SNB-19 CNS; 47% in the assay on U251 CNS; 59.8% in the assay with PC-3 prostate; 69.8% in the assay with SK-MEL-5 melanoma; 28.1% with UACC-62 melanoma. The results for the growth in the assay with LOX IMVI melanoma and with SK-MEL-28 melanoma were 43.5% and 72.8%, respectively.
Turning to `Brc1cccc(-c2cc(-c3ccc4c(c3)OC=CO4)[nH]n2)c1`, the growth is 54.8% with DU-145 prostate; 13.6% in the assay with K-562 leukemia; 25.6% in the assay with MALME-3M melanoma; 53.2% in the assay with MDA-MB-231 breast; 60.2% in the assay with RXF 393 renal; 64.6% with SF-268 CNS. The growth with SF-295 CNS was 38%; in the assay on SF-539 CNS, 49.3%; with UACC-257 melanoma, 67.5%; in the assay with M14 melanoma it was 15.7%; in the assay on HCT-15 colon it was 21.1%; with HT29 colon, 14%. The growth with SNB-75 CNS is 27.5%; in the assay on SNB-19 CNS it was 48.6%; with U251 CNS it was 29%; in the assay with PC-3 prostate it was 54.1%; in the assay with SK-MEL-5 melanoma it was 22.8%; in the assay with UACC-62 melanoma it was 52.2%. Moreover, the growth was 45.6% in the assay with LOX IMVI melanoma and 50% with SK-MEL-28 melanoma.
With `CC(C)(C)c1cc(NC(=O)Nc2ccc(-c3cn4c5c(sc4n3)CCc3cn(CCCN4CCCCC4)cc3-5)cc2)no1`, the growth was -96.4% (active) with DU-145 prostate; 3.01% (active) with K-562 leukemia; -79.1% (active) in the assay on MALME-3M melanoma; -77.3% (active) in the assay with MDA-MB-231 breast; -71.6% (active) with RXF 393 renal; -58.2% (active) in the assay on SF-268 CNS. Further, the growth was -53.6% (active) with SF-295 CNS; -92.1% (active) in the assay with SF-539 CNS; 51.3% with UACC-257 melanoma; -93.6% (active) in the assay on M14 melanoma; -82.7% (active) with HCT-15 colon; -50.7% (active) in the assay with HT29 colon. In addition, the growth in the assay with SNB-75 CNS was 39.5%; in the assay on SNB-19 CNS, -83.5% (active); in the assay with U251 CNS, -86.3% (active); in the assay with PC-3 prostate it was -74.8% (active); in the assay with SK-MEL-5 melanoma, -51.9% (active); in the assay with UACC-62 melanoma it was 98%. Also, the growth was -96.2% (active) in the assay on LOX IMVI melanoma and -89.8% (active) in the assay on SK-MEL-28 melanoma.
With `N#CC1=C2NCCCNc3oc(nc3C#N)Cc3ccccc3CC(=N1)O2`, the growth is 99% in the assay on DU-145 prostate; 12% in the assay with K-562 leukemia; 97.8% in the assay with MALME-3M melanoma; 97.6% in the assay with MDA-MB-231 breast; 93.2% with RXF 393 renal; 101% in the assay with SF-268 CNS. The growth was 108% in the assay with SF-295 CNS; 99.2% in the assay on SF-539 CNS; 92.2% with UACC-257 melanoma; 86.4% in the assay with M14 melanoma; 74.8% in the assay with HCT-15 colon; 102% in the assay with HT29 colon. The growth is 92% in the assay with SNB-75 CNS; 93.2% in the assay with SNB-19 CNS; 96.1% in the assay with U251 CNS; 91.9% with PC-3 prostate; 99.1% with SK-MEL-5 melanoma; 87.5% in the assay on UACC-62 melanoma. Further, the growth in the assay with LOX IMVI melanoma was 8.01% (active); in the assay with SK-MEL-28 melanoma, 102%.
On to `O=C(/C=C/c1csc(Br)n1)NO`, for which the growth with DU-145 prostate was 25%; with K-562 leukemia it was 9.85% (active); with MALME-3M melanoma, 1% (active); in the assay on MDA-MB-231 breast it was 34.1%; in the assay with RXF 393 renal, -15.9% (active); in the assay on SF-268 CNS, 57.6%. The growth was 7.79% (active) in the assay on SF-295 CNS; 35.4% in the assay with SF-539 CNS; 22.3% in the assay on UACC-257 melanoma; 27.1% in the assay with M14 melanoma; 49% in the assay with HCT-15 colon; 11.3% in the assay with HT29 colon. The growth in the assay with SNB-75 CNS was 9.37% (active); in the assay with SNB-19 CNS it was 38.5%; in the assay on U251 CNS, 31.4%; in the assay with PC-3 prostate, 44.3%; in the assay on SK-MEL-5 melanoma, -33.1% (active); with UACC-62 melanoma, -2.56% (active). Besides, the growth with LOX IMVI melanoma is -13.8% (active); with SK-MEL-28 melanoma it was 33.4%.
